SMILES strings stand for the structures. Active and inactive are the calls of the source.

Experimental findings from PubChem BioAssay are described below.

Test [1] has as its system Plasmodium falciparum Sir2 (PF13_0152, Sir2A). The experiment in a line: pfSir2 binders on small-molecule microarrays, primary screen, biochemical, small-molecule microarray, 635 nm fluorescence (AID 1098).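 Further: score merges spot fluorescence intensity with its signal-to-noise ratio.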 As to conditions: small-molecule microarray binding, fluorescence 635 nm; higher = more signal.
Test [2] can be described thus: small-molecule microarray binders of probe aDKK1, primary screen, biochemical, biotinylated probe, 635/667 nm fluorescence (AID 1099).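 Further: score merges 667nm spot fluorescence with signal to noise across triplicate slides; reference of the scale not given here.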 The following applies: higher = more signal.
Test [3] is described as follows: small-molecule microarray binders of probe aCHRDL2, primary screen, biochemical, biotinylated probe, 635/667 nm fluorescence (AID 1100). As to conditions: higher = more signal.
The nature of test [4]: splicing luciferase reporter signal modulators, primary screen, spliceosome inhibition project, cell-based, HEK293, splice +/- reporter (AID 1101).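 Further: HEK293 cells carrying a splicing-competent luciferase reporter gene; test concentration not given here.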 The following applies: luminescence, 24 h, higher = more signal, called active from +8 up or from −8 down. (In general: In a reporter assay the amount or activity of a reporter protein is the signal.)
Test [5] concerns the target Fibroblast growth factor 10 (Homo sapiens) (UniProt O15520). The experiment in a line: FGF10 binders on small-molecule microarrays, primary screen, biochemical, small-molecule microarray, 635 nm fluorescence (AID 1102). As to conditions: FGF10 binding, fluorescence 635 nm, higher = more signal.
Test [6] relates to glycogen synthase kinase-3 (GSK3A per assay name; protocol says GSK3B). The experiment in a line: GSK3 binders on small-molecule microarrays, primary screen, biochemical, small-molecule microarray, 635 nm fluorescence, GSK3A (AID 1103). Further: the record names both GSK3A and GSK3B. The following applies: small-molecule microarray binding, fluorescence 635 nm; higher = more signal.
The target of test [7] is Epidermal growth factor receptor (Homo sapiens) (UniProt P00533). The test can be described thus: EGFR binders on small-molecule microarrays, primary screen, biochemical, small-molecule microarray, 635 nm fluorescence (AID 1104).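 Further: score merges 667 nm emission intensity with spot signal to noise over triplicate slides.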 As to conditions: EGFR binding, higher = more signal.
Epidermal growth factor receptor (Homo sapiens), sequence (P00533 whole entry, looked up): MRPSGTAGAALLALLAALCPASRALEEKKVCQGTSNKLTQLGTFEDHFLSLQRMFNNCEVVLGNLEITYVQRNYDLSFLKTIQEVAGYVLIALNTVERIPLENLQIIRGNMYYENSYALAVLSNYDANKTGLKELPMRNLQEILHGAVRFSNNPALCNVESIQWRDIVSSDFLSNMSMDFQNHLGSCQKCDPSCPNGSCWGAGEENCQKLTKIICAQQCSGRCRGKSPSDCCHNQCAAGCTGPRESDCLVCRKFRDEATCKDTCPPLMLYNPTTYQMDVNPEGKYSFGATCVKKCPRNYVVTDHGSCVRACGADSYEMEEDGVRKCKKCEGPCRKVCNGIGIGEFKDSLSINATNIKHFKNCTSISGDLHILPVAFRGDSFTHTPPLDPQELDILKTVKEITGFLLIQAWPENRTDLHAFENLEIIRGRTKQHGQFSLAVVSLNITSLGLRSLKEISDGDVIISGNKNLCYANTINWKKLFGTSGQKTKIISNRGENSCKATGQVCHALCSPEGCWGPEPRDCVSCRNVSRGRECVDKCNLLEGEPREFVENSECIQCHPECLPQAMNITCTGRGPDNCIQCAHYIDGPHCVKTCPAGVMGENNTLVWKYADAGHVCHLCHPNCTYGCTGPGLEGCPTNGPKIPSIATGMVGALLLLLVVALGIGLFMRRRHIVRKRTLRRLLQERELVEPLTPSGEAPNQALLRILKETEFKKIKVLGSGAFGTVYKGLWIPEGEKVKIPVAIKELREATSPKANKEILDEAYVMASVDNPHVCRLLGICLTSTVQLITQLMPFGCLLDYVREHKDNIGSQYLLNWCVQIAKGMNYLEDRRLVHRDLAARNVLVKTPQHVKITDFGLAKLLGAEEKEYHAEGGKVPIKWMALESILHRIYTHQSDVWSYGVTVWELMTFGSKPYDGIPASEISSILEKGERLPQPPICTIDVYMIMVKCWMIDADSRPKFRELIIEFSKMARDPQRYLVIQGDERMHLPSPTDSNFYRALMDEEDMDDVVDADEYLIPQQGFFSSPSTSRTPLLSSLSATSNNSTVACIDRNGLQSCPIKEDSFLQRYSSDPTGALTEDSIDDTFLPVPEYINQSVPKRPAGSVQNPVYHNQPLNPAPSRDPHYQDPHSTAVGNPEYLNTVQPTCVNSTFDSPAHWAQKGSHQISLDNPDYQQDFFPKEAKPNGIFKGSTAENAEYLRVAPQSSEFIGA
The target in test [8] is Follistatin-related protein 3 (Homo sapiens) (UniProt O95633). The experiment in a line: FSTL3 binders on small-molecule microarrays, primary screen, biochemical, small-molecule microarray, 635 nm fluorescence (AID 1105).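 Further: score merges emission near 667 nm and signal to noise per printed spot across three slides.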 The following applies: FSTL3 binding, higher = more signal.
Follistatin-related protein 3 (Homo sapiens), sequence (O95633 whole entry, looked up): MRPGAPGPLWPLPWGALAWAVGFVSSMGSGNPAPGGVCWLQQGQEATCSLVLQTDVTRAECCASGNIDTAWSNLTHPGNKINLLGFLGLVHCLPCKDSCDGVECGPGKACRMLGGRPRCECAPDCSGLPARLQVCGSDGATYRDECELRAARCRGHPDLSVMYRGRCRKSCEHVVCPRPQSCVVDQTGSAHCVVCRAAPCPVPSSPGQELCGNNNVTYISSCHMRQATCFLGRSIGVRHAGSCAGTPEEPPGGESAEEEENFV
For test [9], the target named is Dickkopf-related protein 1 (Homo sapiens) (UniProt O94907). The test can be described thus: DKK1 binders on small-molecule microarrays, primary screen, biochemical, small-molecule microarray, 635 nm fluorescence scan (AID 1106).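 Further: score merges emission near 667 nm with signal to noise over three replicate slides.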 As to conditions: DKK1 binding, higher = more signal.
Dickkopf-related protein 1 (Homo sapiens), sequence (O94907 whole entry, looked up): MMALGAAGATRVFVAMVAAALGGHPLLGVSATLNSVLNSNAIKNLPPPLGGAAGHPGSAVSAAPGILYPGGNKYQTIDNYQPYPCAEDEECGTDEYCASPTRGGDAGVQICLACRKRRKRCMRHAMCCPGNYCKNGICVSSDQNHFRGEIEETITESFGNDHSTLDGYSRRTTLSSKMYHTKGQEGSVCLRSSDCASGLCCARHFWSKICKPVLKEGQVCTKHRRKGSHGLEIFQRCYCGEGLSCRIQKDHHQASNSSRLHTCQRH
Test [10] has as its system Inhibin beta A chain (activin A). The experiment in a line: INHBA (activin A) binders on microarrays, primary screen, biochemical, small-molecule microarray, 635 nm fluorescence scan (AID 1107).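 Further: mouse activin A protein probed at 4.33 µg/mL on printed slides; score merges bound-protein fluorescence near 667 nm with spot signal-to-noise.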 The following applies: small-molecule microarray binding, higher = more signal.

Fibroblast growth factor 10 (Homo sapiens), sequence (O15520 whole entry, looked up): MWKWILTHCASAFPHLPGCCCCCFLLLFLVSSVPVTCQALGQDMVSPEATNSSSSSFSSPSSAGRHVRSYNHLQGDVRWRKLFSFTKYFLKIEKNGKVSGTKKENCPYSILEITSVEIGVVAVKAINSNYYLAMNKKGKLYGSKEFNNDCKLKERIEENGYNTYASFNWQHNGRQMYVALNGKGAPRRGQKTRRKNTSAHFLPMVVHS

For the molecule `COCCOC(=O)N1C(=O)[C@@]2(c3cc(C#CCC(C(=O)OC)C(=O)OC)ccc31)[C@H](C(=O)NC[C@H](O)c1ccccc1)[C@H]1C(=O)O[C@H](c3ccccc3)[C@H](c3ccccc3)N1[C@@H]2c1ccc(O)cc1`, the composite z-score in test [1] is 1.17; in [2], -0.0319; in test [3] it was 0.521; in test [5] it was 0.923; in test [6], 1.22; in [7] it was -0.239. For the same molecule, the composite z-score in test [8] is 0.186; in test [9] it was -0.224; in test [10], -0.29. In addition, the z-score in test [4] is 0.556 (inactive).
As to `CC(C)C(=C=CC[C@@H](O)c1cccc(OCCO)c1)C[C@@H](O)c1ccccn1`, the composite z-score was 0.862 in [1]; -0.261 in test [2]; -0.315 in test [3]; 0.285 in test [5]; -0.366 in [6]; -0.604 in test [7]. Also, the composite z-score in [8] amounted to 0.0146; in test [9], 0.0852; in [10], 0.139. Further, the z-score in [4] is 0.111 (inactive).
Turning to `COCCCNC(=O)[C@@]1(c2ccc([N+](=O)[O-])cc2)CC(=O)N(C(C)C)[C@@H]1c1ccc(CO)cc1`, the composite z-score was 0.0788 in test [1]; 0.46 in test [2]; 0.8 in test [3]; -0.512 in test [5]; -0.63 in [6]; 0.608 in test [7]. The composite z-score in [8] worked out at 0.373; in test [9] it was 0.289; in test [10], 1.07. Further, in test [4], the z-score is 0.0532 (inactive).
In the case of `CCCCC(=C=CC[C@H](O)c1ccc(OCCO)cc1)C[C@H](O)COCc1ccccc1`, the composite z-score was 1.07 in [1]; -0.221 in test [2]; -0.0323 in test [3]; 0.793 in test [5]; -0.171 in test [6]; -0.304 in test [7]. In addition, the composite z-score was -0.603 in test [8], -0.259 in [9] and 1.12 in test [10]. For the same molecule, the z-score in test [4] is -0.639 (inactive).
As to `CCOC(=O)C[C@H]1[C@H](OC(=O)c2ccccc2-c2ccccc2)[C@@H](NC(=O)c2ccccc2)c2cc(OCCCO)ccc2N1C(=O)c1ccccc1`, the composite z-score is -0.242 in test [1]; 0.0316 in test [2]; -0.375 in test [3]; 0.645 in test [5]; 0.459 in test [6]; -0.106 in test [7]. Further, the values for the composite z-score in test [8], in [9] and in [10] were 0.284, 0.169 and 0.169, respectively. Moreover, the z-score in [4] was 0.0178 (inactive).
Turning to `C=CCC(OC(C)=O)[C@@H]1[C@@H](N(Cc2cccc3ccccc23)C(=O)Cc2ccc(F)cc2)c2cc(OCCCO)ccc2N1C(=O)c1ccc(-c2ccccc2)cc1` (stereo not given in full), the composite z-score in test [1] was -0.171; in test [2] it was 0.592; in test [3] it was 0.976; in test [5] it was -0.219; in test [6], -0.502; in test [7], -0.304. Further, the figures for the composite z-score in [8], in test [9] and in test [10] were 0.047, -0.506 and 1.45, respectively. Moreover, the z-score in test [4] was -0.312 (inactive).
Regarding `C=C(COC)/C(=C/C[C@@H](OC(C)=O)c1ccc(CO)o1)c1cc(C(=O)OC)ccc1OC`, the composite z-score in test [1] is 0.403; in test [2] it was -0.138; in [3] it was -0.0929; in [5], 1.17; in test [6] it was 0.0212; in [7], -0.725. Also, the composite z-score in [8] was -0.185; in test [9], -0.305; in test [10] it was 1.08. In [4], the z-score is 0.36 (inactive).
For the molecule `COCCOC(=O)N1C(=O)[C@@]2(c3ccccc31)[C@H](c1ccccc1OCCO)N1[C@H](c3ccccc3)[C@H](c3ccccc3)OC(=O)[C@H]1[C@@H]2C(=O)N1CCCCCCC1`, the composite z-score came to 1.91 in [1]; 3.18 in test [2]; 1.76 in test [3]; 1.37 in test [5]; 1.37 in [6]; 1.91 in test [7]. Besides, the composite z-score in test [8] came out at 1.68; in test [9], 2.31; in [10] it was 2.02. For the same molecule, in test [4], the z-score is -1.46 (inactive).
Regarding `[N-]=[N+]=NCc1ccccc1[C@H]1OC(c2ccc(OCCCO)cc2)=N[C@@]1(Cc1ccccc1)C(=O)NCCN1CCOCC1`, the composite z-score was 1.23 in test [1]; -0.378 in [2]; 0.75 in [3]; 1.43 in test [5]; 1.21 in [6]; 0.446 in test [7]. For the same molecule, the values for the composite z-score in test [8], in test [9] and in test [10] were 1.07, 0.0815 and 0.768, respectively. In addition, the z-score in test [4] was -1.06 (inactive).
Take `C#C[C@@H](CC)O[Si](C#CCCCC#N)(C(C)C)C(C)C`: the composite z-score was 0.329 in test [1]; 0.155 in [2]; -0.0862 in test [3]; -0.232 in [5]; -0.021 in test [6]; -0.405 in test [7]. The composite z-score in [8] was -0.669; in [9], -0.277; in [10], 0.573. In addition, the z-score in test [4] was -0.196 (inactive).
For the molecule `COCCOC(=O)N1C(=O)[C@@]2(c3cc(C#CCNC(N)=O)ccc31)[C@H](c1ccc(OCCO)cc1)N1[C@H](c3ccccc3)[C@H](c3ccccc3)OC(=O)[C@H]1[C@@H]2C(=O)NC[C@H](O)c1ccccc1`, the composite z-score in test [1] was found to be 1.4; in test [2], 0.26; in test [3] it was 0.788; in test [5], 0.945; in test [6], 0.469; in [7] it was 0.711. The composite z-score in test [8] was 1.29; in [9] it was 0.583; in test [10], 1.43. In [4], the z-score was 0.38 (inactive).
As to `C=C(/C(=C/C[C@@H](OC(=O)c1ccncc1)c1cccc(OCCO)c1)c1cnc2ccccc2c1)C(C)C`, the composite z-score in test [1] was found to be 0.198; in [2], 0.0215; in test [3], 0.415; in [5], 1.5; in test [6], 1.18; in [7] it was 0.922. The values for the composite z-score in [8], in [9] and in test [10] were 1.51, 0.858 and 1.52, respectively. For the same molecule, in test [4], the z-score is -0.537 (inactive).
In the case of `C=CCC(OC(C)=O)[C@@H]1[C@@H](N(Cc2ccc(-c3cccc(C(F)(F)F)c3)o2)C(=O)Cc2ccc(OC)cc2)c2cc(OCCCO)ccc2N1C(=O)Cc1ccc2ccccc2c1` (stereo not given in full), the composite z-score was 0.946 in test [1]; -0.178 in [2]; 0.406 in test [3]; -0.0775 in test [5]; -0.953 in [6]; -0.749 in [7]. For the same molecule, the results for the composite z-score in test [8], in [9] and in test [10] were -0.475, -0.274 and 0.613, respectively. In test [4], the z-score was -1.16 (inactive).
With `Cc1ccc([C@H]2C(C(=O)O)=C[C@@H](C(C)(C)C)N2S(=O)(=O)c2ccc(C)cc2)cc1`, the composite z-score in test [1] is 1.03; in test [2], 1.05; in [3] it was 1.06; in [5] it was 1.1; in [6], 1.31; in test [7], 0.0496. In addition, the results for the composite z-score in [8], in test [9] and in test [10] were 1.17, -0.591 and 0.265, respectively. Also, the z-score in [4] is 0.0856 (inactive).
Turning to `C=C[C@@H](OC)[C@H](OC(=O)Nc1ccc(OC)cc1)c1ccc(OC)c(O)c1`, the composite z-score in test [1] was -1.1; in [2], -0.259; in test [3], 0.601; in [5], -0.818; in test [6], -0.465; in [7], -0.75. In addition, the composite z-score is -1.11 in test [8], -0.642 in test [9] and -0.267 in test [10]. Moreover, in test [4], the z-score was -0.657 (inactive).
For `COC(=O)[C@@]1(Cc2ccc(F)cc2)[C@H]2c3cc(C(=O)N(C)C)n(Cc4c(CO)[nH]cc(C)c4=O)c3C[C@H]2CN1C(=O)c1ccccc1`, the composite z-score in test [1] was -0.0424; in test [2] it was 0.617; in test [3], 0.721; in test [5] it was 0.663; in test [6], -0.271; in test [7] it was 0.0656. The composite z-score in test [8] was -0.217; in test [9], -0.12; in test [10] it was 0.693. In addition, the z-score in test [4] was -0.73 (inactive).
